Test results taken from the supplement of paper PMC6555819.

How the values were obtained:
Assay in all cases: PBM binding z-score (relative to random genomic background probes); higher = stronger binding; sequences stand for … in GC…GCGATTGACAGCGTAGAATGAAGG
[1] = system: FXR:RXRa (NR concentration 270 nM, RXRa partner concentration 90 nM)
How it was run: (§1)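 Ligand-free nuclear receptor dimers were applied to custom Agilent 4×180K protein-binding microarrays whose double-stranded probes carried direct-repeat seeds, single-nucleotide variants, half-site ablations and random human genomic background sequences in 34-nt variable regions. Incubation lasted 1 h. Binding z-scores were computed against the random background probes from regression-normalized fluorescence.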

[2] = system: LXRa:RXRa (NR concentration 270 nM, RXRa partner concentration 90 nM)
How it was run: as §1

[3] = system: LXRa homodimer (NR concentration 270 nM)
How it was run: as §1

[4] = system: LXRb:RXRa (NR concentration 270 nM, RXRa partner concentration 90 nM)
How it was run: as §1

[5] = system: LXRb homodimer (NR concentration 270 nM)
How it was run: as §1

[6] = system: PPARa:RXRa (NR concentration 270 nM, RXRa partner concentration 90 nM)
How it was run: as §1

[7] = system: PPARg:RXRa (NR concentration 180 nM, RXRa partner concentration 90 nM)
How it was run: as §1

[8] = system: PPARg:RXRa 270nM:90nM, anti-RXR (NR concentration 270 nM, RXRa partner concentration 90 nM)
How it was run: as §1

[9] = system: PPARg:RXRa 30nM:10nM, anti-RXR (NR concentration 30 nM, RXRa partner concentration 10 nM)
How it was run: as §1

[10] = system: PPARg:RXRa 90nM:30nM, anti-RXR (NR concentration 90 nM, RXRa partner concentration 30 nM)
How it was run: as §1

Sequence	PBM binding z-score [1]	PBM binding z-score [2]	PBM binding z-score [3]	PBM binding z-score [4]	PBM binding z-score [5]	PBM binding z-score [6]	PBM binding z-score [7]	PBM binding z-score [8]	PBM binding z-score [9]	PBM binding z-score [10]
TCTATCAGGCCAGAGGGTCACTCAAGAGGTACGG	1.28	1.42	-0.272	1.32	0.048	2.51	1.7	2.98	3.16	3
ACTAGTTTGTCAGCTGAGGTCACACACAATTCGG	3.55	3.38	2.38	3.67	1.33	3.71	1.49	2.21	0.672	1.86
GATACAGGGTCAGCTAGAGGCCACAGTATGGAAA	4.67	3.33	-0.234	2.65	-0.958	4.64	4.12	3.58	1.09	2.68
GCGACTGTGGCATCAGCAGGTTACCATAACTTAA	-0.475	-0.391	-0.237	-0.0453	-0.969	0.0749	0.0982	-0.457	-0.399	-0.487
CCTACTGGGCCAAAAAGCTCATTGATGCCGATAA	-0.506	-0.69	-0.717	-0.724	-1.22	-0.251	0.473	1.24	-0.429	0.564
ATCTCTAGGTAACCAAGTTCAGGGAATGCCGAAC	0.126	0.821	0.817	0.638	0.621	1.28	0.946	1.03	0.158	0.596
CCTGGTAGGTCATGGTCAGCTAATCTACAGTATG	3.94	3.15	0.527	2.3	0.0201	4.05	4.22	4.12	1.32	3.01
GCTTACGGGTCAAAGGTTATTGCATGAATAGAAT	7.79	5.75	1.09	5.81	0.701	6.84	11.3	9.3	8.78	10.8
CGTACTAGGTCAGAACAGGACAGTGAAGGATGAT	1.43	1.05	0.203	0.274	-0.0494	2.29	4.39	3.35	1.31	2.31
ACAGACAGGTGAGTGTAGGTAACTCAGCTGGACG	0.257	-0.0272	-0.446	-0.538	-0.878	0.215	0.458	0.248	-0.279	-0.0696
CCAGTCAGGTGAAAGGTAACTCAGTCTGGTACGC	0.669	0.466	-0.287	0.541	-0.583	3.61	6.45	6.44	5.15	7.56
CGTCCAAGGTCAAGGCCAGTGAAAGAGACTCGAA	7.2	5.21	0.208	3.73	0.00439	5.55	4.75	5.05	1.48	3.69
ATCTCTAGGTAAAATTTCAGTGAATCCCGAGGAT	0.303	0.0302	-0.0647	0.162	1.26	0.181	0.177	0.563	0.504	0.487
ACATACAGGTGATGAAGGTAACTCAGGCTATCAT	0.328	0.419	0.233	0.198	-0.055	0.484	1.06	0.534	0.477	0.425
ACTTACGGGTCCACGAGGTTATAGCACGCGTATA	0.87	0.822	0.478	1.39	0.189	1.6	1.01	0.696	0.165	0.469
CCGCGGAGGACAGAAGGTCAGAGCTGTCCGCTTT	1.22	1.49	-0.1	0.955	-1.05	1.77	-0.261	0.596	-0.857	0.289
AGAACGAGGGCACGCTGAGTCGATAGCAGAGTAG	0.534	0.569	-0.415	-0.0914	-1.26	1.98	2.05	1.66	0.0721	0.871
TCTTGTCGATCAATAGAGGTTAAGAAAGTGCGCT	0.786	3.69	0.541	1.92	0.134	1.97	0.144	1.76	2.67	1.98
TCGAGTTGGTCACGGAGGTCACACACGACGGGTA	3.27	3.24	1.8	3.05	-0.188	3.87	3.18	3.36	1.82	2.63
CCTAGTTGGTCAGGAGGGCACACACCGGATATGA	0.184	0.335	0.0656	0.24	-0.0952	0.641	0.988	0.912	0.0866	0.594
CCGAGTAGGTTATGAGGCATTCAGGCAACGGTGA	-0.0177	0.0841	-0.0523	-0.158	-0.156	1.02	1.3	2.22	0.331	1.44
TCTCGGCGGACACGAAAGGTCAGAGCTCGACATC	1.93	3.18	2.3	2.79	-0.427	2.94	0.571	1.69	1.42	1.53
CCTACTGGGCCAAAAGTCATTGATTCCAATGCTC	-0.29	0.0265	-0.0792	0.111	-0.713	3.54	7.06	7.89	8.84	9.3
